TDP1 cell CPT = DT40-hTDP1 cell growth loss with CPT. chicken DT40 Tdp1-/-;hTDP1 cells + 20 nM CPT, ATP luminescence, 48 h. Potency, µM (top dose mostly 46.2 µM), usual class: inhibitors. 420,000 compounds, 12% hits. AID 686979; note: nearly all actives have a fitted effect of over 55% in size
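Chicken DT40 Tdp1-/- cells stably complemented with human TDP1 were seeded at 400 cells/well in medium containing 20 nM camptothecin, exposed to pin-transferred compounds, and grown at 37 °C for at least 48 hr. Viability was read as ATP luminescence.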
HT1080 IDH1KD tx = HT-1080 IDH1 knockdown cell toxicity (counter line); HT-1080 IDH1 knockdown viability, ATP luminescence, 48 h; Potency, µM (top dose mostly 46.1 µM), usual class: cytotoxic; 360,000 compounds, 2% hits
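Assay cells: HT-1080 with IDH1 knockdown, 750 per well, RPMI/5% FBS. Exposure: 48 h at 37 °C following 2 h pre-incubation. Read: CellTiter-Glo luminescence; fitted concentration-response, curve class assigned.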
HT1080-NT tox = kills 2HG-producing HT-1080-NT fibrosarcoma cells. Potency, µM (titrated, usually from 46.1 µM), hits mostly cytotoxic. 360,000 compounds, 1.6% hits. HT-1080-NT fibrosarcoma viability, CellTiter-Glo ATP luminescence, 48 h;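 note: NT is the 2HG producing partner of a matched IDH1 knockdown line; nearly all actives have a fitted effect of over 55% in size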
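HT-1080-NT; 750 cells/well; 5% FBS RPMI; 48 h compound, 37 degrees C; CellTiter-Glo luminescence; curve fitting and curve-class assignment.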
HepG2 viability = HepG2 cytotoxicity, counter-screen for TGF-b inhibitors; Potency, µM (top dose mostly 46.1 µM), most hits filed as cytotoxic; HepG2 CAGA-GFP viability, ATP luminescence, 18 h; 410,000 compounds, 0.76% hits
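CellTiter-Glo luminescence gave cytotoxicity after 18 hours at 37 degrees C. The cells were HepG2 CAGA-GFP in 1% FBS DMEM, stimulated with 500 pg/mL TGF-beta after compound addition. %Activity was normalised to no-cell wells (complete cell-killing) and DMSO (no toxicity), and curves were fitted and classified.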
TGFb SMAD3 inh = TGF-b pathway inhibition. HepG2 CAGA-GFP TGF-b/SMAD3 reporter, GFP fluorescence, 18 h; TGF-beta stimulated, 500 pg/mL final. 410,000 compounds, 1.2% hits. Potency, µM (doses to about 46.1 µM), usual class: inhibitors; note: nearly all actives have a fitted effect of over 65% in size
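GFP signal (ex488/em500-530) from TGF-beta-stimulated HEPG2 CAGA-GFP cells, 500 pg/mL final, 18 h at 37 degrees C in DMEM plus 1% FBS, normalized to unstimulated and DMSO-stimulated controls.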
TDP1 cell noCPT = qHTS for Inhibitors of human tyrosyl-DNA phosphodiesterase 1 (TDP1): qHTS in cells in absence of CPT. DT40 Tdp1-/- hTDP1 cells, no CPT, ATP luminescence, 48 h. Potency, µM (series often up to 46.2 µM), most hits filed as inhibitors. 420,000 compounds, 15% hits; note: nearly all actives have a fitted effect of over 55% in size
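Stably hTDP1-transfected Tdp1-null chicken DT40 cells were treated with library compounds minus camptothecin and grown for at least 48 hr at 37 °C, after which cellular ATP was quantified by luminescence.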
A number is an active result. In the library only some 17% were active in any assay of this set; here they are far more common. Calls come from the whole dose curve; as a rule, active = well fitted curve in the direction sought with a large enough effect; inconclusive = small, poorly fitted or top-dose-only effect, or another doubt; inactive = no such curve, though single readings can be large; an effect the other way counts as inactive or inconclusive.

`Cc1ccccc1CNC(=O)c1ccc(CSc2nc3cccnc3n2Cc2ccccc2)cc1` gave TDP1 cell CPT inconclusive, HepG2 viability inactive, TGFb SMAD3 inh inactive and TDP1 cell noCPT 13µM.
Screening CCc1cccc(NC(=O)c2cccc3c2C(=O)N(C2CCCCC2)C3)c1 returned TDP1 cell CPT inconclusive, HT1080 IDH1KD tx inactive, HT1080-NT tox inactive, HepG2 viability inactive, TGFb SMAD3 inh inactive and TDP1 cell noCPT 18µM.
Cc1ccc(/C=C2\SC(=S)N(CCCC(=O)NNC(=O)c3ccccc3O)C2=O)cc1 was read as TDP1 cell CPT inconclusive, HT1080 IDH1KD tx inactive, HT1080-NT tox inactive, HepG2 viability inactive, TGFb SMAD3 inh inactive and TDP1 cell noCPT 18.4µM.
`CCc1nc2ccc(C(=O)N(CC)CCN(C)C)cn2c1N(CC)C(=O)NCCc1ccccc1` gave TDP1 cell CPT inactive, HT1080 IDH1KD tx inactive, HT1080-NT tox inactive, HepG2 viability inactive, TGFb SMAD3 inh inactive and TDP1 cell noCPT inactive.
Screening Cc1ccccc1C(=O)Oc1cccc2c(O)cccc12 returned TDP1 cell CPT inconclusive, HT1080 IDH1KD tx inconclusive, HT1080-NT tox inconclusive, HepG2 viability inactive, TGFb SMAD3 inh inconclusive and TDP1 cell noCPT inconclusive.
Screening CC1CCN(C(=O)Cn2cnc3c2c(=O)n(C)c(=O)n3C)c2ccccc2S1 (stereo unspecified) returned TDP1 cell CPT inconclusive, HT1080 IDH1KD tx inactive, HT1080-NT tox inactive, HepG2 viability inactive, TGFb SMAD3 inh inactive and TDP1 cell noCPT 18µM.
`CCN(CC)S(=O)(=O)c1cccc(C(=O)N/N=C/c2cccc(O)c2O)c1` gave TDP1 cell CPT 3.66µM, HT1080 IDH1KD tx inconclusive, HT1080-NT tox inconclusive, HepG2 viability inactive, TGFb SMAD3 inh inconclusive and TDP1 cell noCPT 4.61µM.
For COc1ccc2nc(SCC(=O)NCc3ccc(F)cc3)[nH]c2c1 the results were TDP1 cell CPT inconclusive, HT1080 IDH1KD tx inactive, HT1080-NT tox inactive, HepG2 viability inactive, TGFb SMAD3 inh inactive and TDP1 cell noCPT inconclusive.
Screening CCC(=O)N1CCN(c2ccc(NC(=O)COc3ccccc3[N+](=O)[O-])cc2)CC1 returned TDP1 cell CPT 15µM, HT1080 IDH1KD tx inactive, HT1080-NT tox inactive, HepG2 viability inactive, TGFb SMAD3 inh inactive and TDP1 cell noCPT 10µM.
`O=C(c1cnc2n(c1=O)CCS2)N(C1CCCCC1)C1CCCCC1` gave TDP1 cell CPT inconclusive, HT1080 IDH1KD tx inactive, HT1080-NT tox inactive, HepG2 viability inactive, TGFb SMAD3 inh inactive and TDP1 cell noCPT 23µM.
For O=[N+]([O-])c1ccccc1/C=C/c1ccnc2ccccc12 the results were TDP1 cell CPT inconclusive, HepG2 viability inactive, TGFb SMAD3 inh inactive and TDP1 cell noCPT 14µM.
Screening Cc1ccc(S(=O)(=O)N2CCN(C(=O)c3c(-c4ccccc4)noc3C)CC2)c(C)c1 returned TDP1 cell CPT 18µM, HT1080 IDH1KD tx inactive, HT1080-NT tox inactive, HepG2 viability inactive, TGFb SMAD3 inh inactive and TDP1 cell noCPT inconclusive.
For CCN(CC)S(=O)(=O)c1cccc(NC(=O)COc2ncnc3sccc23)c1 the results were TDP1 cell CPT inconclusive, HT1080 IDH1KD tx inactive, HT1080-NT tox inactive, HepG2 viability inactive, TGFb SMAD3 inh inactive and TDP1 cell noCPT 16.4µM.
O=C(C[N+]1(CCc2ccccc2)CCOCC1)c1cccc([N+](=O)[O-])c1 was read as TDP1 cell CPT inactive, HepG2 viability inactive, TGFb SMAD3 inh inactive and TDP1 cell noCPT inactive.
CC(=O)Nc1ccc(NC(=O)c2ccccc2C)cc1 was read as TDP1 cell CPT inactive, HT1080 IDH1KD tx inactive, HT1080-NT tox inactive, HepG2 viability inactive, TGFb SMAD3 inh inactive and TDP1 cell noCPT inactive.

High-throughput results from PubChem BioAssay.
